The values that follow come from article PMC13541613, “GHT-SELEX demonstrates unexpectedly high intrinsic sequence specificity and complex DNA binding of many human transcription factors”.

Assay in all cases: HT-SELEX; 20 mM HEPES pH 7, 140 mM KCl, 5 mM NaCl, 1 mM K2HPO4, 2 mM MgSO4, 100 uM EGTA, ZnSO4, 0.1% Tween20; room temperature, 1 h; high values mean tight binding
Common to all, as to conditions: protein: ivt; tags: eGFP (N-terminal); dsDNA, one strand shown

In one test the target is ZNF721 full-length (Homo sapiens, UniProt Q8TF20-2 1-923). The procedure, abridged:
(§1)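 Full-length or DNA-binding-domain forms of a tagged transcription factor were produced in HEK293 lysate or cell-free extract and immobilised on beads. Incubation with a randomized 40-base DNA library ran for 1 h at room temperature in HEPES/KCl low-stringency buffer with Tween20, after which bound DNA was washed, heat-eluted, PCR-amplified over successive cycles and Illumina-sequenced. Binding strength is given as the relative k-mer count in selected reads, higher for tighter binding.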

The next test concerns the target ZNF721 DBD1 (Homo sapiens, UniProt Q8TF20-2 29-461). Put shortly:
as §1

The next test deals with ZNF721 DBD2 (Homo sapiens, UniProt Q8TF20-2 395-923). Put shortly: as §1
Sequence of ZNF721 DBD2 (Q8TF20 383-911): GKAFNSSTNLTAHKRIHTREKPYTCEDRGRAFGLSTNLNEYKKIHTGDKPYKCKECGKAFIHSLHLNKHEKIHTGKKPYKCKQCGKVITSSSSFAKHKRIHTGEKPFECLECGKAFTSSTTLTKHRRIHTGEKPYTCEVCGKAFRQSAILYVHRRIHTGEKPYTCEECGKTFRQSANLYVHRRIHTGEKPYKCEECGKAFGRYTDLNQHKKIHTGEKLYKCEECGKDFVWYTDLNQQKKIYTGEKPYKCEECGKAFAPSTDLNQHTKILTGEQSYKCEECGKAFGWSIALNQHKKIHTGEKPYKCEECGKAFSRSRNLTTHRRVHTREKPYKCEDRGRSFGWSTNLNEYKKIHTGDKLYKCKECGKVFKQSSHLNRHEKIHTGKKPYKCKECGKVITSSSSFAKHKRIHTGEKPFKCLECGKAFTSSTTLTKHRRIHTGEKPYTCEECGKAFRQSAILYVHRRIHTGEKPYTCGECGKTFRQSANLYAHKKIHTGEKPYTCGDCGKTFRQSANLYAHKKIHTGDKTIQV

Sequence of ZNF721 full-length (Q8TF20 other isoform, or with tags, fused parts or gaps): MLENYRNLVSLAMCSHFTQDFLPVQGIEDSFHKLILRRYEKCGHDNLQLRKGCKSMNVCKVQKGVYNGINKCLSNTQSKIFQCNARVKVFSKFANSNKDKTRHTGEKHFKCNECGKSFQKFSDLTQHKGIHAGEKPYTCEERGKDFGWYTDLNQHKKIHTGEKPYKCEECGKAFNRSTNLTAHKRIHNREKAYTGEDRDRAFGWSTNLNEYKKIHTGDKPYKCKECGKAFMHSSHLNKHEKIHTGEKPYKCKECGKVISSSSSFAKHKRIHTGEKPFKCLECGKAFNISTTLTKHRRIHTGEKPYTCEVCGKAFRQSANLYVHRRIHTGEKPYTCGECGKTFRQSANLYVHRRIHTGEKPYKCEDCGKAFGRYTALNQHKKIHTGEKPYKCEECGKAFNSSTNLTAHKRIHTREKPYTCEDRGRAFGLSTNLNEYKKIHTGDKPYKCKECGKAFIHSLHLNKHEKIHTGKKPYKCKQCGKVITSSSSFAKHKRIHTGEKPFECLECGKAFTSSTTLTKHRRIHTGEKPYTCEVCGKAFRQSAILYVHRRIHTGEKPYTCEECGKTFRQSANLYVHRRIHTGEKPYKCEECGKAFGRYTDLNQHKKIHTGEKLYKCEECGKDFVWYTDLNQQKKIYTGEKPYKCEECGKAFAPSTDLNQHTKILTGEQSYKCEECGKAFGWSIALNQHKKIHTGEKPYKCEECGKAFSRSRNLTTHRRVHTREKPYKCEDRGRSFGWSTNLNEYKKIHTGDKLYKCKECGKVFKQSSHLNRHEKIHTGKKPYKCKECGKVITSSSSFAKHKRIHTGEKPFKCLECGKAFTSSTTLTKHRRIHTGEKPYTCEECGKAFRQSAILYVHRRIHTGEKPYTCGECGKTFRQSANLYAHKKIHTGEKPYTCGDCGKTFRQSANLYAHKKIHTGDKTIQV
Sequence of ZNF721 DBD1 (Q8TF20 17-449): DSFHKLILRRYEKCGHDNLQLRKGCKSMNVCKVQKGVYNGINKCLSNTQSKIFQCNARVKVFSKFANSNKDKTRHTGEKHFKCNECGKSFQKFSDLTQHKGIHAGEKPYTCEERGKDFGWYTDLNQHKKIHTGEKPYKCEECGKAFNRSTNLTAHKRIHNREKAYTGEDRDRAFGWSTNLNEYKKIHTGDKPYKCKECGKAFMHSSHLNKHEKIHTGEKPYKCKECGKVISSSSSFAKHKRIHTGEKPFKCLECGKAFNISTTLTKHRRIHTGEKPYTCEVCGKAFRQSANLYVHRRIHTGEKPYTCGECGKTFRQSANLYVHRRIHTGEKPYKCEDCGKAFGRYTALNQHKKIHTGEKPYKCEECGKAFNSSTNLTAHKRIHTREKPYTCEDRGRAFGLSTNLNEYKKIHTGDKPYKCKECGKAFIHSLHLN

As for CAGCGTATCC, the results for the binding signal with ZNF721 full-length, with ZNF721 DBD1 and with ZNF721 DBD2 were 0.324 relative 10-mer count, 0.00174 relative 10-mer count and 0.648 relative 10-mer count, respectively.

CACCCGCCCC: the binding signal was determined as 0.188 relative 10-mer count with ZNF721 full-length, 0.0066 relative 10-mer count with ZNF721 DBD1 and 0.00108 relative 10-mer count with ZNF721 DBD2.

CCCTCCCGCC: the results for the binding signal with ZNF721 full-length, in the test with ZNF721 DBD1 and in the test with ZNF721 DBD2 were 0.161 relative 10-mer count, 0.00716 relative 10-mer count and 0.00503 relative 10-mer count, respectively.

Take CCACCCCCGC: the binding signal worked out at 0.203 relative 10-mer count in the test with ZNF721 full-length, 0.0072 relative 10-mer count in the test with ZNF721 DBD1 and 0.00264 relative 10-mer count with ZNF721 DBD2.

In the case of CGCCCCGCCC, the binding signal with ZNF721 full-length was 0.139 relative 10-mer count; with ZNF721 DBD1 it was 0.00555 relative 10-mer count; in the test with ZNF721 DBD2, 0.00132 relative 10-mer count.

CAAACAAGCA: the binding signal with ZNF721 full-length came out at 0.102 relative 10-mer count; with ZNF721 DBD1 it was 0.00362 relative 10-mer count; with ZNF721 DBD2, 0.063 relative 10-mer count.

For the sequence CCCGTCCCCC, the binding signal with ZNF721 full-length worked out at 0.187 relative 10-mer count; in the test with ZNF721 DBD1, 0.00771 relative 10-mer count; in the test with ZNF721 DBD2 it was 0.0018 relative 10-mer count.

Turning to AGCATACCCT, the values for the binding signal with ZNF721 full-length, with ZNF721 DBD1 and with ZNF721 DBD2 were 0.346 relative 10-mer count, 0.0443 relative 10-mer count and 0.416 relative 10-mer count, respectively.

As for ACGCCCACCC, the values for the binding signal with ZNF721 full-length, with ZNF721 DBD1 and with ZNF721 DBD2 were 0.129 relative 10-mer count, 0.00486 relative 10-mer count and 0.00587 relative 10-mer count, respectively.

Consider GCATACCCTA, for which the binding signal was found to be 0.202 relative 10-mer count with ZNF721 full-length, 0.0231 relative 10-mer count with ZNF721 DBD1 and 0.217 relative 10-mer count in the test with ZNF721 DBD2.

Regarding CCGCCACCCC, the binding signal in the test with ZNF721 full-length stood at 0.307 relative 10-mer count; in the test with ZNF721 DBD1, 0.0102 relative 10-mer count; in the test with ZNF721 DBD2, 0.0018 relative 10-mer count.

CGCCTCCCCC: the binding signal with ZNF721 full-length came out at 0.126 relative 10-mer count; with ZNF721 DBD1 it was 0.0061 relative 10-mer count; in the test with ZNF721 DBD2, 0.00336 relative 10-mer count.

Take CCCCACCCGC: the results for the binding signal with ZNF721 full-length, with ZNF721 DBD1 and with ZNF721 DBD2 were 0.186 relative 10-mer count, 0.00651 relative 10-mer count and 0.003 relative 10-mer count, respectively.

GCAGCATACC: the binding signal was 0.151 relative 10-mer count with ZNF721 full-length, 0.00147 relative 10-mer count with ZNF721 DBD1 and 0.158 relative 10-mer count in the test with ZNF721 DBD2.

Consider AGCGTACCCA, for which the binding signal in the test with ZNF721 full-length was 0.188 relative 10-mer count; with ZNF721 DBD1, 0.0311 relative 10-mer count; with ZNF721 DBD2 it was 0.162 relative 10-mer count.

As for GCCCTCCCCC, the figures for the binding signal with ZNF721 full-length, with ZNF721 DBD1 and in the test with ZNF721 DBD2 were 0.163 relative 10-mer count, 0.00716 relative 10-mer count and 0.00911 relative 10-mer count, respectively.

On to AAAAAAAACA, for which the binding signal with ZNF721 full-length came out at 0.37 relative 10-mer count; with ZNF721 DBD1, 0.00592 relative 10-mer count; with ZNF721 DBD2, 0.252 relative 10-mer count.

With ACCCCACCCA, the binding signal amounted to 0.173 relative 10-mer count in the test with ZNF721 full-length, 0.00583 relative 10-mer count with ZNF721 DBD1 and 0.00419 relative 10-mer count with ZNF721 DBD2.

For CCATCCCCAC, the figures for the binding signal with ZNF721 full-length, with ZNF721 DBD1 and in the test with ZNF721 DBD2 were 0.116 relative 10-mer count, 0.00537 relative 10-mer count and 0.00372 relative 10-mer count, respectively.

Regarding AACAAGCAGT, the binding signal with ZNF721 full-length was 0.128 relative 10-mer count; with ZNF721 DBD1, 0.017 relative 10-mer count; with ZNF721 DBD2, 0.0905 relative 10-mer count.

Consider CCACCACCGC, for which the binding signal stood at 0.11 relative 10-mer count in the test with ZNF721 full-length, 0.00482 relative 10-mer count with ZNF721 DBD1 and 0.00503 relative 10-mer count in the test with ZNF721 DBD2.

Take CGCCCACCAC: the binding signal turned out to be 0.138 relative 10-mer count in the test with ZNF721 full-length, 0.00569 relative 10-mer count in the test with ZNF721 DBD1 and 0.00384 relative 10-mer count in the test with ZNF721 DBD2.

As to AAAAGCAGCA, the binding signal with ZNF721 full-length was found to be 0.304 relative 10-mer count; with ZNF721 DBD1, 0.00578 relative 10-mer count; with ZNF721 DBD2 it was 0.296 relative 10-mer count.

CCACCCCCAA: the binding signal came to 0.118 relative 10-mer count with ZNF721 full-length, 0.00546 relative 10-mer count in the test with ZNF721 DBD1 and 0.00491 relative 10-mer count with ZNF721 DBD2.

Turning to CCCACCCCTC, the binding signal is 0.188 relative 10-mer count in the test with ZNF721 full-length, 0.01 relative 10-mer count with ZNF721 DBD1 and 0.00527 relative 10-mer count with ZNF721 DBD2.

Take CCCAACCCAC: the binding signal with ZNF721 full-length was 0.149 relative 10-mer count; in the test with ZNF721 DBD1, 0.0056 relative 10-mer count; with ZNF721 DBD2, 0.00515 relative 10-mer count.

On to CCCCGCGCCC, for which the binding signal with ZNF721 full-length worked out at 0.138 relative 10-mer count; with ZNF721 DBD1, 0.00482 relative 10-mer count; in the test with ZNF721 DBD2, 0.00228 relative 10-mer count.

On to CCACCTCCCC, for which the binding signal was 0.278 relative 10-mer count in the test with ZNF721 full-length, 0.0134 relative 10-mer count with ZNF721 DBD1 and 0.00336 relative 10-mer count with ZNF721 DBD2.

CCCCCTCCCG: the results for the binding signal in the test with ZNF721 full-length, in the test with ZNF721 DBD1 and with ZNF721 DBD2 were 0.114 relative 10-mer count, 0.00573 relative 10-mer count and 0.00336 relative 10-mer count, respectively.

As for CCACCCTACC, the binding signal in the test with ZNF721 full-length came to 0.115 relative 10-mer count; with ZNF721 DBD1, 0.00688 relative 10-mer count; with ZNF721 DBD2, 0.00839 relative 10-mer count.

As for AGAAAGAAGC, the binding signal turned out to be 0.136 relative 10-mer count in the test with ZNF721 full-length, 0.0675 relative 10-mer count in the test with ZNF721 DBD1 and 0.00216 relative 10-mer count with ZNF721 DBD2.

Take CCCCCGCCTC: the binding signal came to 0.119 relative 10-mer count with ZNF721 full-length, 0.00509 relative 10-mer count with ZNF721 DBD1 and 0.0036 relative 10-mer count with ZNF721 DBD2.

With CTAAAAAAAA, the figures for the binding signal with ZNF721 full-length, in the test with ZNF721 DBD1 and with ZNF721 DBD2 were 0.107 relative 10-mer count, 0.0111 relative 10-mer count and 0.0533 relative 10-mer count, respectively.

On to CTCCCACCAC, for which the figures for the binding signal with ZNF721 full-length, in the test with ZNF721 DBD1 and with ZNF721 DBD2 were 0.11 relative 10-mer count, 0.00752 relative 10-mer count and 0.00599 relative 10-mer count, respectively.

As to CAACAAAACA, the binding signal stood at 0.111 relative 10-mer count in the test with ZNF721 full-length, 0.00174 relative 10-mer count with ZNF721 DBD1 and 0.116 relative 10-mer count with ZNF721 DBD2.

With GTATGAAGCA, the figures for the binding signal with ZNF721 full-length, with ZNF721 DBD1 and in the test with ZNF721 DBD2 were 0.171 relative 10-mer count, 0.261 relative 10-mer count and 0.00132 relative 10-mer count, respectively.

Take CCCCCCACCG: the binding signal came out at 0.17 relative 10-mer count in the test with ZNF721 full-length, 0.00605 relative 10-mer count with ZNF721 DBD1 and 0.0036 relative 10-mer count with ZNF721 DBD2.

Regarding CACCCTCCCA, the binding signal with ZNF721 full-length stood at 0.123 relative 10-mer count; in the test with ZNF721 DBD1, 0.00555 relative 10-mer count; in the test with ZNF721 DBD2 it was 0.00443 relative 10-mer count.
